# Reference: PubChem BioAssay (EPA / NIEHS)
# Active and inactive are the calls of the source. Rule for the calls: active = hit-call score of the fitted dose curve at least 0.9, where 1 is the maximum; inactive = score below 0.9.
# Assay: ATG_TCF_b_cat_CIS: Attagene CIS-FACTORIAL HepG2 Assay for human T-Cell-Factor with beta-catenin (TCF/b-cat) (AID 2282965)
# Settings: HepG2 TCF/beta-catenin cis-reporter transcription, actives raise or lower the signal
# Protocol: ATG_CIS is a cell-based, multiplexed-readout assay that uses HepG2, a human liver cell line, with measurements taken at 24 hours after chemical dosing in a 24-well plate.ATG_TCF_b_cat_CIS is one of 52 assay component(s) measured or calculated from the ATG_CIS assay. It is designed to make measurements of mRNA induction, a form of inducible reporter, as detected with fluorescence intensity signals by Reverse transcription polymerase chain reaction (RT-PCR) and Capillary electrophoresis technology.Data from the assay component ATG_TCF_b_cat_CIS was analyzed into 1 assay endpoint. This assay endpoint, ATG_TCF_b_cat_CIS, was analyzed with bidirectional fitting relative to DMSO as the negative control and baseline of activity. Using a type of inducible reporter, measures of mRNA for gain or loss-of-signal activity can be used to understand the reporter gene at the transcription factor-level as they relate to the gene TCF7 and TCF7L2 and LEF1 and TCF7L1. Furthermore, this assay endpoint can be referred to as a primary readout, because this assay has produced multiple assay endpoints where this one serves a reporter gene function. To generalize the intended target to other relatable targets, this assay endpoint is annotated to the dna binding intended target family, where the subfamily is HMG box protein.
# Human liver HepG2 cells are transiently transfected with multiple reporter transcription units (MRTUs) in 6-well plates using FuGene 6 reagent (Roche; 3 ml FuGene/1 mg DNA). The MRTU constructs are regulated by a cis-regulating element (promoter). […] A major difference between the CIS and TRANS system is that in CIS activities of endogenous TFs are measured, whereas the TRANS assay evaluates changes in activities of exogenous, chimeric NR-Gal4 proteins. […] At the end of 24 hour incubation, total RNA was isolated using TriZol reagent (Invitrogen). The isolated RNA is then reverse-transcribed using oligo(dT) primer and Mo-MLV reverse transcriptase (Invitrogen) with DNAse I (Ambion) treatment for 30 min. The one-tenth of the produced cDNA was amplified by PCR using Taq DNA polymerase (Invitrogen) and two reporter sequence-specific primers. The PCR products were fluorescently labeled by primer extension with 6-arboxyfluorescein (6-FAM) 5'-labeled reporter sequence-specific primer (2 min at 95 C, 20 s at 68 C and 10 min at 72 C) and these products were digested with 5U of HpaI (New England Biolabs) for 2h at 37 C. The fragments were purified using Qiaquick PCR columns (Qiagen), analyzed on an ABI 3130xL genetic analyzer (Applied Biosystems) with peak positions identified by using a set of X-rhodamine (ROX)-labeled MapMarker1000 molecular weight standards (BioVentures). The raw capillary electrophoresis data was processed using Attagraph software (Attagene).
SMILES,outcome,AC50
O=S(=O)(O)CC(O)CCl (stereo not given),inactive,
O=C(O)CC(C(=O)O)C(CC(=O)O)C(=O)O (stereo not given),inactive,
[Cl][Bi]([Cl])([c]1ccccc1)([c]1ccccc1)[c]1ccccc1,,5.75 µM (active)
O=C1CCCCCCCCCCC(=O)OCCO1,inactive,
CC1(C)O[C@@H]2C[C@H]3[C@@H]4C[C@H](F)C5=CC(=O)C=C[C@]5(C)[C@@]4(F)[C@@H](O)C[C@]3(C)[C@]2(C(=O)CO)O1,inactive,
O=C(O)c1cc(Cl)cc([N+](=O)[O-])c1Cl,inactive,
NC(=O)NNC(N)=O,inactive,
O=C(O)CCCCCCCCCC(=O)O,inactive,
NCCCN1CCN(CCCN)CC1,inactive,
O=C1CCCCCCCCCCCCCCCO1,inactive,
O=C(Cl)c1cc(C(=O)Cl)cc(C(=O)Cl)c1,inactive,
CC1=CC[C@H](C(C)C)C=C1,inactive,
O=C1c2cccc(O)c2C(=O)c2c(O)cc(CO)cc21,inactive,
O=C(O)C(c1ccc(Cl)cc1)c1ccc(Cl)cc1,inactive,
Cc1cccc(N(C)C(=S)Oc2ccc3ccccc3c2)c1,inactive,
OCCNCc1ccccc1,inactive,
Nc1ncn([C@@H]2O[C@H](CO)[C@@H](O)[C@H]2O)c(=O)n1,,0.975 µM (active)
COCc1c(C(C)C)nc(C(C)C)c(/C=C/[C@@H](O)C[C@@H](O)CC(=O)O)c1-c1ccc(F)cc1,inactive,
C[C@]12CCC(=O)C=C1CC[C@@H]1[C@@H]2C(=O)C[C@@]2(C)[C@H]1CC[C@]2(O)C(=O)CO,inactive,
CCOc1nc(F)cc2nc(S(=O)(=O)Nc3c(Cl)cccc3C(=O)OC)nn12,inactive,

SMILES,outcome,AC50
CCCCCCCCCCCCCCCC(=O)OCC,inactive,
CCN(CCO)c1cccc(C)c1,inactive,
C=C1C2CCC(C2)C1(C)C (stereo not given),inactive,
C=CC=CC=CCCCCC,inactive,
O=C1OC(=O)c2cc(Oc3ccc4c(c3)C(=O)OC4=O)ccc21,inactive,
CCCNC(=O)NS(=O)(=O)c1ccc(Cl)cc1,inactive,
CN1C(=O)N(C)C(O)C1O (stereo not given),inactive,
O=C(O)c1ccccc1Nc1cccc(C(F)(F)F)c1,inactive,
Cc1cc(O)c(Cl)c(C)c1Cl,inactive,
O=S(=O)(Oc1ccc(Cl)cc1Cl)c1ccccc1,inactive,
CCOC(F)(F)C(F)(F)C(F)(F)C(F)(F)F,inactive,
C=C1[C@H]2CC[C@@H]3[C@H]2C(C)(C)CCC[C@]13C,inactive,
CCCCCCCCCCCCCCCC[n+]1ccccc1,inactive,
FC(F)(F)C(=NOCC1OCCO1)c1ccc(Cl)cc1,inactive,
Cc1ccc2c(c1)C(=O)c1ccccc1C2=O,inactive,
CCCCCCCC(C)=O,inactive,
CCCCCCCCCCCCCCCCCC#N,inactive,
CC(CC=O)CCCC(C)(C)O (stereo not given),inactive,
COC(=O)/C=C/C(C)=C\C=C\C(C)=C\C=C\C=C(C)\C=C\C=C(C)\C=C\C(=O)O,inactive,
Cc1c(C)c([N+](=O)[O-])c(C(C)(C)C)c([N+](=O)[O-])c1C,inactive,
